# Data: the supplement of paper PMC6555819
# System: VDR:RXRa (NR concentration 270 nM, RXRa partner concentration 90 nM)
# Assay: PBM binding z-score (relative to random genomic background probes); higher = stronger binding; sequences stand for … in GC…GCGATTGACAGCGTAGAATGAAGG
# Protocol: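 Protein-binding microarray (Agilent 4x180K custom design, double-stranded 60-nt probes: 5' GC cap, 34-nt variable region, 24-nt constant primer region; full probe sequence given). Purified or IVT nuclear receptor:RXRα heterodimers (3:1 NR:RXRα, mostly 270:90 nM) or homodimers were incubated for 1 h in PBS with 2% milk and no ligand, then detected with Alexa488 antibodies. Fluorescence from o1-orientation probes (~5 replicates averaged) was converted to z-scores against 500 random hg19 background probes. Variable regions are seed direct-repeat (DR0–DR5) sites, all their single-nucleotide variants and half-site ablations.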
row,Sequence,PBM binding z-score
1,AGAATGAGGTTAGGATCAGGGAAACAGAATACAT,0.51
2,GATACAGGGTCAGCGAGAGGCCAGAGTATGGAAA,3.67
3,CCTACTGGGCCTTCAGGTCATTGATATCAACGTT,1.45
4,CCGACTGGGGCATAACGTTACCATAAGCCAGCCC,-0.52
5,GTACCAAGGTGAATGGGTCGTTGATGAGTAGGCG,1.06
6,ACTAGCAGGGCAAGTTTGGGTCACTCAAACAAAG,1.32
7,GCTAGCAGGCCATTGGGGTCACTCAATGACGGGC,6.04
8,TCTATTAGTTGATTAGAGCAACCGAAACAGCGGA,0.404
9,CCTCGGAGAACAGAAGGTCAGAGCTGTCCGCTTT,1.03
10,CGTACTGGGCCACGAAAGGTCATTGATTCAGTGA,4.47
11,AATAGCAGGCCAAGGGTCACTCAAGATTAGTCCG,2.92
12,CCGACTGGGGCATAAGGTTATCATAAGCCAGCCC,0.25
13,CGTCCAAGGTCTAAGGTCAGTGAAGAGATGACGG,1.73
14,GGACCGAGGGCATTCGAGTTGATAGCATGGCGAT,3.66
15,AGAACGAGGGCACGCTGAGTTGATAGTAGAGTAG,2.38
16,ATATGTAGGGTAGCTGGGGTCATTCAGACTAGGC,5.75
17,TCTGCTAGGTCAATTGGTCAGCTAACGAGCTGCC,0.925
18,TAGCCTAGGTCATGGGCCAGGATACCACGCGAAC,1.97
19,ATCGAAAGGTCGAAGGTGAGGATACCCACCCGAA,2.71
20,ACTATTAGTTGAGACGAGGGCCACCGATAGGTTG,-0.293

row,Sequence,PBM binding z-score
1,TGAATAAGGTTATAAGATCAGGGAACGTTGCAAA,0.743
2,CAAACTAGGTCAAAGGGCAAAGTCGAGCCAACCA,3.83
3,CCTCGGAGGACAACTGGAGGTCAGAGCTGCCAGA,2.08
4,GCTACTAGGTCAACTGATGGTCAGCTAAAGCTCG,1.79
5,TTACCAAGGTGAAAGGTCGTTTATGCACGCCTTG,3.32
6,ACTACAGGGTCATCGTAGGCCAGAGTACGCACAG,5.05
7,GCTAGCAGGCCATTTAGGTCACTCAATGACGGGC,0.996
8,CATAAAGGGTCAGCTAGGCCAGAGTAGGGACGGC,4.05
9,GGAACGAGGGCAGAGTTGATAGCATCTGTCGACG,0.0819
10,GCTGCTAGGTCAGGTTGGGCAGCTAACGGGTACG,-0.00639
11,TCTTATAGATCAAGCAGGTTAAGAAAGCCTGAGT,0.894
12,CAAACTAGGTCAAAGGTTAAAGTCGAGCCAACCA,4.87
13,TAGCCTAGGTCATTGGGACAGTATAGTACGCATC,2.35
14,GTACCAAGGTCAATAGGTCGTTGATGAGTAGGCG,4.69
15,CCTACTGGTCCAAAAAGGTCATTGATGCCGATAA,4.99
16,TGAATGAGGATAAAGATCAGGGAACGTGGCGTCG,-0.375
17,CAAACTAGGTCAAGGGCAAAGTCGGTTTGTGCCA,2.54
18,CCTGCTAGGTCAATGGTCAGCTATAGCAGCTCGC,0.921
19,CAGCCTAGGTCAGGGCCAGTATAGGAGGAACGTT,0.31
20,ATACCAAGGTGATCGTGAGGCCGTTGATACTAAC,0.401
